Records with an inconclusive call do not appear. Activity calls are given as the source filed them. Unless noted, calls come from the whole dose curve; as a rule, active = well fitted curve in the direction sought with a large enough effect in the repeat runs; inconclusive = weak or mixed curves; inactive = no such curve, though single readings can be large; an effect the other way counts as inactive or inconclusive.
Tests used:
[1] = target: Estrogen receptor beta (Homo sapiens) (UniProt Q92731); assay: qHTS assay to identify small molecule agonists of the estrogen receptor beta (ER-beta) signaling pathway (AID 1259377; active = well fitted activation curve with a large enough effect in the signal ratio in the repeat runs, not every such curve was filed as active; the % refers to the signal ratio)
How it was run: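 ER-beta-UAS-bla HEK293T cells in medium with 2% charcoal-stripped FBS were exposed to compounds for 16 h at 37C. Beta-lactamase reporter activity was read as fluorescence after 2 h with LiveBLAzer B/G FRET substrate at room temperature.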

[2] = target: Estrogen receptor beta (Homo sapiens) (UniProt Q92731); assay: qHTS assay to identify small molecule antagonists of the estrogen receptor beta (ER-beta) signaling pathway (AID 1259378; active = well fitted inhibition curve with a large enough effect in the signal ratio in the repeat runs, not every such curve was filed as active; the % refers to the signal ratio)
How it was run: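 Antagonist mode: compounds added to beta-lactamase reporter HEK293T ER-beta-UAS cells stimulated with E2 (1nM final), 16 hr at 37C. LiveBLAzer B/G FRET substrate, 2 hours room temperature, fluorescence read-out.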

[3] = qHTS assay to identify small molecule agonists of the androgen receptor (AR) signaling pathway in the presence of an antagonist - cell viability counter screen (AID 1259379);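 note: MDA-kb2 human breast cancer cells carrying an MMTV luciferase reporter; series mostly up to about 92 µM; nearly all actives have a fitted effect of over 25% in size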
How it was run: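 Cells: MDA-kb2 (MMTV-luc, AR and GR elements), 3,000/well, 5 hr settle. Added: nilutamide 3.0uM final, then compounds (15 conc.). Incubation: 16 hr, 37C, no CO2. Read-out: CellTiter-Fluor, 1 hr, fluorescence.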

[4] = qHTS assay to identify small molecule agonists of the estrogen receptor beta (ER-beta) signaling pathway - cell viability counter screen (AID 1259380); note: nearly all actives have a fitted effect of over 30% in size
How it was run: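 HEK293T ER-beta-UAS-bla; 2% CS-FBS; 6 hr pre-plate, 16 hr cpd at 37C/5% CO2; LiveBLAzer read first, then CellTiter-Glo 30 min RT, luminescence.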

[5] = qHTS assay to identify small molecule antagonists of the estrogen receptor beta (ER-beta) signaling pathway - cell viability counter screen (AID 1259382);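 note: HEK293T cells carrying ER-beta-UAS-bla reporter stimulated with estradiol; series mostly up to about 92 µM; nearly all actives have a fitted effect of over 55% in size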
How it was run: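 Cells: ER-beta-UAS-bla HEK293T, 2,000/well, 2% CS-FBS, 6 hr settle. Cpd + E2 (1nM final), 16 hr, 37C/5% CO2. Bla FRET substrate 2 hr RT, then CellTiter-Glo 30 min RT, luminescence.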

[6] = target: Estrogen receptor (Homo sapiens) (UniProt P03372); assay: qHTS assay to identify small molecule agonists of the estrogen receptor alpha (ER-alpha) signaling pathway in the presence of an antagonist (AID 1259383; calls by dose curve; note: top concentration of the series differs between compounds; nearly all actives have a fitted effect of over 15% in size)
How it was run: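 VM7Luc4E2, endog. ER-alpha + 4×ERE-luc; charcoal-stripped FBS, phenol red-free, 5 d; 24hr plating; +10.0nM ICI-182,780 (final); cpds 15 conc, 22hr, 37C/5% CO2; ONE-Glo luminescence.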

[7] = qHTS assay to identify small molecule agonists or antagonists of the thyroid stimulating hormone receptor (TSHR) signaling pathway - wild type cell line counter screen (AID 1259384; calls by dose curve)
How it was run: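 Counter screen in untransfected Hek293: compounds (15-point titration, triplicate) plus phosphodiesterase inhibitor Ro20-1724 added after 18 h plating; 30 min RT. Intracellular cAMP via competitive d2/cryptate immunoassay, 1 h incubation.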

[8] = target: Thyrotropin receptor (Homo sapiens) (UniProt P16473); assay: qHTS assay to identify small molecule antagonists of the thyroid stimulating hormone receptor (TSHR) signaling pathway (AID 1259385; calls by dose curve; note: nearly all actives have a fitted effect of over 20% in size)
How it was run: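 Antagonist mode: compound-treated TSHR-expressing HEK293 cells were stimulated with 1.5 ng/mL TSH (final) in presence of Ro20-1724 for 30 min at RT. HTRF cAMP detection after 1 h; each compound tested at 15 concentrations, triplicate.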

[9] = qHTS assay to identify small molecule agonists of the estrogen receptor alpha (ER-alpha) signaling pathway in the presence of an antagonist - cell viability counter screen (AID 1259386);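 note: series mostly up to about 92 µM; cells exposed to compounds for 22 h at 37 °C before the viability read; nearly all actives have a fitted effect of over 30% in size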
How it was run: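 VM7Luc4E2, stripped-serum pre-culture 5 d; 24hr plating; +ICI-182,780 10.0nM final; cpds 15 conc, 22hr, 37C/5% CO2; CellTiter-Fluor added at 21hr, fluorescence 1hr later.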

[10] = target: Progesterone receptor (Homo sapiens) (UniProt P06401); assay: qHTS assay to identify small molecule agonists of the progesterone receptor (PR) signaling pathway (AID 1346784; calls by dose curve; note: nearly all actives have a fitted effect of over 30% in size)
How it was run: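 PR-UAS-bla HEK 293T cells (beta-lactamase reporter under UAS) in 2% charcoal-stripped FBS, dosed with 23 nL compound after 6 hr, incubated 16hr at 37C. LiveBLAzer B/G FRET substrate added, fluorescence read after 2 hours.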

[11] = target: Progesterone receptor (Homo sapiens) (UniProt P06401); assay: qHTS assay to identify small molecule antagonists of the progesterone receptor (PR) signaling pathway (AID 1346795; active = well fitted inhibition curve with a large enough effect in the signal ratio in the repeat runs, not every such curve was filed as active; the % refers to the signal ratio; note: potency is the fitted concentration of half-maximal effect)
How it was run: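 PR-UAS-bla HEK293T cells with beta-lactamase reporter under UAS control, in 2% charcoal-stripped FBS, treated with compounds plus 1 nM promegestone (R5020, final) for 16 hr at 37C. Read-out: FRET beta-lactamase substrate fluorescence after 2 hr at room temperature.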

[12] = qHTS assay to identify small molecule antagonists of the progesterone receptor (PR) signaling pathway - cell viability counter screen (AID 1346798); note: nearly all actives have a fitted effect of over 50% in size; note: potency is the fitted concentration of half-maximal effect
How it was run: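 PR-UAS-bla HEK293T cells, 3,000/well in 2% charcoal-stripped FBS medium, dosed with compounds plus R5020 agonist and incubated 16 h at 37C. Viability then measured in the same wells by CellTiter-Glo luminescence after 30 min at RT.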

[13] = qHTS assay to identify small molecule antagonists of the TGF-beta/Smad signaling pathway - cell viability counter screen (AID 1346824); note: nearly all actives have a fitted effect of over 50% in size
How it was run: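 Cytotoxicity counter-screen run in the same wells as the beta-lactamase Smad reporter read: CellTiter-Glo luminescence after 30 min at room temperature. HEK 293T SBE-bla cells had 5 hr compound exposure at 37 C with TGF-beta1 (0.25 ng/mL stock).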

[14] = qHTS assay to identify small molecule agonists of the TGF-beta/Smad signaling pathway - cell viability counter screen (AID 1346829); note: top concentration of the series differs between compounds; nearly all actives have a fitted effect of over 45% in size
How it was run: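 Tox21 qHTS format: SBE-bla HEK 293T cells treated with DMSO-dissolved compounds for 5 hr; CellTiter-Glo luminescence after 30 min at room temperature.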

[15] = qHTS assay to identify small molecule agonists of the TGF-beta/Smad signaling pathway (AID 1346859; active = well fitted activation curve with a large enough effect in the signal ratio in the repeat runs, not every such curve was filed as active; the % refers to the signal ratio; note: series mostly up to about 77 µM)
How it was run: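 SBE-bla HEK293T cells plated overnight, then compound exposure for 5 h at 37 C. Beta-lactamase reporter read with LiveBLAzer B/G FRET substrate after 2 h at room temperature, fluorescence at 405 nm excitation, 460/530 nm emission.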

[16] = target: Thyrotropin-releasing hormone receptor (Homo sapiens) (UniProt P34981); assay: qHTS assay to identify small molecule antagonists of the thyrotropin-releasing hormone receptor (TRHR) signaling pathway (AID 1346877; active = well fitted inhibition curve with a large enough effect in the repeat runs, not every such curve was filed as active; note: series mostly up to about 51 µM)
How it was run: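 Intracellular calcium fluorescence, read kinetically every second over 3 min, reports TRH-evoked signalling in HEK293 cells carrying TRHR. Test compounds were added 5 min ahead of a 1 nM TRH challenge.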

[17] = target: Thyrotropin-releasing hormone receptor (Homo sapiens) (UniProt P34981); assay: qHTS assay to identify small molecule agonists of the thyrotropin-releasing hormone receptor (TRHR) signaling pathway (AID 1346891; calls by dose curve; note: series mostly up to about 58 µM)
How it was run: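 HEK293 cells expressing TRHR plated 18 h at 37 C/5% CO2, calcium dye-loaded 2 h at 37 C, then compound added (agonist mode); kinetic calcium fluorescence read 3 min at 1 s intervals; 15 concentrations in triplicate.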

[18] = qHTS assay to identify small molecule agonists of the progesterone receptor (PR) signaling pathway - cell viability counter screen (AID 1346799; calls by dose curve; note: nearly all actives have a fitted effect of over 45% in size; note: potency is the fitted concentration of half-maximal effect)
How it was run: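 Counter screen in the PR-UAS-bla HEK293T wells (2% charcoal-stripped FBS, 16 h compound exposure at 37 C) after the bla read. CellTiter-Glo added, 30 min at room temperature, luminescence read as cell viability.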

[19] = qHTS assay to identify small molecule antagonists of the sonic hedgehog signaling (Shh) pathway (AID 1259369; calls by dose curve; note: nearly all actives have a fitted effect of over 45% in size; note: potency is the fitted concentration of half-maximal effect)
How it was run: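 3T3Gli1-Luc, conditioned-medium-stimulated, 24hr cpd, 37C/5% CO2; Gli1-driven firefly Luc luminescence after 30min RT with luciferase reagent. Cells plated 4hr before cpd.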

Measured: Potency

Sequence of Thyrotropin-releasing hormone receptor (Homo sapiens) (P34981 whole entry, looked up): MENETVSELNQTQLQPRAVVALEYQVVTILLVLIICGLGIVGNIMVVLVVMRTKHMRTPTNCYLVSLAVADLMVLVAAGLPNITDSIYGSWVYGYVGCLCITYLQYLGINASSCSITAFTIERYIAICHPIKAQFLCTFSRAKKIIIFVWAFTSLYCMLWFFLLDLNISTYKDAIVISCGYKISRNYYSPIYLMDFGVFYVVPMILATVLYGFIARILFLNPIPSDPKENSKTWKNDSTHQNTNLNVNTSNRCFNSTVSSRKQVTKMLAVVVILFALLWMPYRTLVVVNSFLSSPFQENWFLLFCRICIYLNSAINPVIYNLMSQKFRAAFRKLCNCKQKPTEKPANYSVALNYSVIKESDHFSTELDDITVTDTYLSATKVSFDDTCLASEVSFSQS
Sequence of Progesterone receptor (Homo sapiens) (P06401 whole entry, looked up): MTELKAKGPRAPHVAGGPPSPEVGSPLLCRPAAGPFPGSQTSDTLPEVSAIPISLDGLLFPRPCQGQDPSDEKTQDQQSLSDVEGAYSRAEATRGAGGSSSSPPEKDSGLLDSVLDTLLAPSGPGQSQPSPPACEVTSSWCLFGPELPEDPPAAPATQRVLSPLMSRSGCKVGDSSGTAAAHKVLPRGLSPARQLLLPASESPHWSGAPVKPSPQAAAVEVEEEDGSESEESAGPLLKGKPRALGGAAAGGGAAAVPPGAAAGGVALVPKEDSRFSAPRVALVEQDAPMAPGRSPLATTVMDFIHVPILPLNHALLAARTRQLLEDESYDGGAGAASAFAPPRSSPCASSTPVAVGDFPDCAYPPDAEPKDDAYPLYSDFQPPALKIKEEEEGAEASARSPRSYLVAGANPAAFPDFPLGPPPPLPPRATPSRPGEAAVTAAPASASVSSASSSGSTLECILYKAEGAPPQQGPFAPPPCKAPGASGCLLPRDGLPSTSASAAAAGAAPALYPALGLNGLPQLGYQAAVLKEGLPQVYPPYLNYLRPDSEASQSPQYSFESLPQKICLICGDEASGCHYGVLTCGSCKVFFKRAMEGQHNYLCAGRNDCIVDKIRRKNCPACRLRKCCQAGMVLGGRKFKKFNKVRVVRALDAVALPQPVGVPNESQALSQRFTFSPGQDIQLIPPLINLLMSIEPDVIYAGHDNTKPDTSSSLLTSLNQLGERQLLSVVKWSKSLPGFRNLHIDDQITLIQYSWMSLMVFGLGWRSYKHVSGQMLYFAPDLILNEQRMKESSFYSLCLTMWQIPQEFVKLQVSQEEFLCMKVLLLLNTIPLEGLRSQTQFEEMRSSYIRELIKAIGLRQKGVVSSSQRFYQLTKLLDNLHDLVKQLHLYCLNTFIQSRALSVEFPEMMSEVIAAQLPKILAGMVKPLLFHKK
Sequence of Estrogen receptor (Homo sapiens) (P03372 whole entry, looked up): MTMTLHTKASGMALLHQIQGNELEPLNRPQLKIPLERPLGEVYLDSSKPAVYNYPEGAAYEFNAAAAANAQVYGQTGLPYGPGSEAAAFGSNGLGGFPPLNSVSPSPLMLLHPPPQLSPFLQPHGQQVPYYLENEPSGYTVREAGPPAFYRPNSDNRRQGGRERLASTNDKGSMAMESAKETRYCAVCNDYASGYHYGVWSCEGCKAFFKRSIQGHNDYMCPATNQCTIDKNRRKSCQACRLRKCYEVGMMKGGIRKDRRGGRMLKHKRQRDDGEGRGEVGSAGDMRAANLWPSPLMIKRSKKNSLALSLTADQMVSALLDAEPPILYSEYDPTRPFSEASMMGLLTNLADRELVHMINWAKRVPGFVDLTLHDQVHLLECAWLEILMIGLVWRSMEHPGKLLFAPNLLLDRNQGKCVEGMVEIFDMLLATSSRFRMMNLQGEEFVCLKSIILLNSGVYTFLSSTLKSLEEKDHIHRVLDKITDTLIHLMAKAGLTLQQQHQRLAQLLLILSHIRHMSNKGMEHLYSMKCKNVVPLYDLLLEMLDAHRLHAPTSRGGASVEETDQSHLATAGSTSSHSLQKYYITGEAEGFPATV
Sequence of Thyrotropin receptor (Homo sapiens) (P16473 whole entry, looked up): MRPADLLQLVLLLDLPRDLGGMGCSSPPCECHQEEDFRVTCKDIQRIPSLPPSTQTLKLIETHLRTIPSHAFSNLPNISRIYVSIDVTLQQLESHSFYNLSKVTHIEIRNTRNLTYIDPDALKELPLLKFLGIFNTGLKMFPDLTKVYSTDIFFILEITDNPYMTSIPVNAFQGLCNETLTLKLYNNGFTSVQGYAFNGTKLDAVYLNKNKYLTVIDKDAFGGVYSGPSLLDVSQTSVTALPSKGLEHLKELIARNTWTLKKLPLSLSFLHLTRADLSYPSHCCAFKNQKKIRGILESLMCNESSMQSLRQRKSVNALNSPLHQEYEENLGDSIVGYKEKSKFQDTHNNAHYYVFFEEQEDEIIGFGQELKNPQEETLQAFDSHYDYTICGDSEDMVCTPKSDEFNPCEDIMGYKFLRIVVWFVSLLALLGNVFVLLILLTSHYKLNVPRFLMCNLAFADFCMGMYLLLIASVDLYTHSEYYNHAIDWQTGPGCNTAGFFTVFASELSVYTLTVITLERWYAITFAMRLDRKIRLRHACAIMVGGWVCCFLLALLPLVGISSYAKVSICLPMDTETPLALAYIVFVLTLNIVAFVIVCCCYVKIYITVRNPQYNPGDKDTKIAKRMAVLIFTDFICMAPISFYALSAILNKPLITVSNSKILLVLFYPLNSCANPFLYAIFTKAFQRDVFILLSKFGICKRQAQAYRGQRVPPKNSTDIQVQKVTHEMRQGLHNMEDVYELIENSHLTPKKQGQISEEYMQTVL
Sequence of Estrogen receptor beta (Homo sapiens) (Q92731 whole entry, looked up): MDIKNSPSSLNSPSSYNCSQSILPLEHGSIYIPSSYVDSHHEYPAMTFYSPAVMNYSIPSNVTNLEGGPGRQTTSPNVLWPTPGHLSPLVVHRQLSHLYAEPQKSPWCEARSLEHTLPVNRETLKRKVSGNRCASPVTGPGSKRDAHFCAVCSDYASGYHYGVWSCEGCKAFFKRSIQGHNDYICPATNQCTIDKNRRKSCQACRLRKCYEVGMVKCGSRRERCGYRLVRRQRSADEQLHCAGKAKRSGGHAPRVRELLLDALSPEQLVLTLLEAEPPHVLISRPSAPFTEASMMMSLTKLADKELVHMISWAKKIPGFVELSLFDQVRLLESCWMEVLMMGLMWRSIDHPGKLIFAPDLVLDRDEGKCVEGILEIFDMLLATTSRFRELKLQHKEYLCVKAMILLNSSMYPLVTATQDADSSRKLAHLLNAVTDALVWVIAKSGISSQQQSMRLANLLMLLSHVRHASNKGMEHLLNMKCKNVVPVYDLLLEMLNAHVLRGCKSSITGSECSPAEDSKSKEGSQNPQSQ

CCOC(=O)OC(C)OC1=C(C(=O)Nc2ccccn2)N(C)S(=O)(=O)c2ccccc21 (configuration not stated)
not listed: [18] | [19]
inactive: all other assays above

COc1c(N2CCNC(C)C2)c(F)cc2c(=O)c(C(=O)O)cn(C3CC3)c12 (configuration not stated)
not listed: [6] | [7] | [8] | [10] | [13] | [19]
inactive: all other assays above

CCCCCCCC1CCCC1=O (configuration not stated)
not listed: [14] | [16] | [17] | [19]
inactive: all other assays above

N[C@H](C(=O)O)[C@@H](O)c1ccc(O)c(O)c1
not listed: [6] | [10] | [11] | [12] | [19]
inactive: all other assays above

CC(C#N)(CCC(=O)O)N=NC(C)(C#N)CCC(=O)O (configuration not stated)
not listed: [4] | [6] | [10] | [14] | [17] | [19]
inactive: all other assays above

CC(C)(C#N)Nc1nc(Cl)nc(NC2CC2)n1
active: [19] 0.243 µM
not listed: [1] | [2] | [3] | [4] | [6] | [12] | [16]
inactive: all other assays above

COc1cc(C)nc(-n2nc(C)cc2OC)n1
inactive: [19] | [4] | [5] | [7] | [8] | [9] | [13] | [15]
active: [12] 11.9 µM | [18] 8.41 µM

CC12CCC(C(=O)C1=O)C2(C)C (configuration not stated)
inactive: [19] | [3] | [5] | [9] | [10] | [12] | [18] | [13] | [14] | [15]

CC(=O)OCC(=O)[C@@]1(O)[C@H](C)C[C@H]2[C@@H]3CCC4=CC(=O)C=C[C@]4(C)[C@@]3(F)[C@@H](O)C[C@@]21C
not listed: [6] | [10] | [11] | [13] | [18] | [19]
inactive: all other assays above

N[C@@H](CCC(=O)O)C(=O)O
not listed: [1] | [2] | [3] | [4] | [10]
inactive: all other assays above

Cc1ncc(COP(=O)(O)O)c(C=O)c1O
not listed: [1] | [2] | [3] | [4] | [6] | [8] | [10] | [12]
inactive: all other assays above

NC(=O)N[C@@H](CCC(=O)O)C(=O)O
not listed: [1] | [2] | [3] | [6] | [14] | [16] | [17]
inactive: all other assays above

COC(=O)Nc1ccc(Cl)c(Cl)c1
active: [11] 30.5 µM
not listed: [6] | [18] | [19]
inactive: all other assays above

CC(C)CCCO
not listed: [4] | [18] | [19]
inactive: all other assays above

O=C(O)CNC(=O)c1ccccc1
not listed: [6] | [12] | [19]
inactive: all other assays above

CC(C)NNC(=O)c1ccncc1
not listed: [1] | [2] | [3] | [6] | [11] | [15] | [16] | [17]
inactive: all other assays above

CC(N)C12CC3CC(CC(C3)C1)C2 (configuration not stated)
not listed: [4] | [6] | [14] | [19]
inactive: all other assays above

CCCCCCCCCC[N+](C)(C)[O-]
not listed: [4] | [7] | [8] | [12] | [19]
inactive: all other assays above
